# Laboratory results reported in PubChem BioAssay AID1159580 (chemical genetic matrix, 2015).
# The campaign covered roughly 5,500 compounds. About 2,000 (36%) were called active. Roughly 18% stayed inconclusive and do not appear here. The list shows a part of the results. A number with no mark means an inactive call. Rule as the data show it: active = normalized growth mostly below about 0.91 (no sharp cut-off); inconclusive = no clear call, values can overlap the other calls; inactive = mostly above about 0.92.
# Assay: chemical genetic growth profiling, strain panel (AID 1159580);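 also: tested at 20 µM; growth read once vehicle control cultures reached saturation at 30 °C; 1 = growth at the plate median or of vehicle wells; lower values mean less growth of the strain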
# Conditions: growth OD
# [1] = S. cerevisiae deletion strains, locus YAL013W, strain DEP1, hits give low values
# [2] = S. cerevisiae deletion strains, locus YBR229C, strain ROT2, hits give low values
# [3] = S. cerevisiae deletion strains, locus YDL101C, strain DUN1, hits give low values
# [4] = S. cerevisiae deletion strains, locus YDR150W, strain NUM1, hits give low values
# [5] = S. cerevisiae deletion strains, locus YEL061C, strain CIN8, hits give low values
# [6] = S. cerevisiae deletion strains, locus YGR078C, strain PAC10, hits give low values
# [7] = S. cerevisiae deletion strains, locus YHR030C, strain SLT2, hits give low values
# [8] = S. cerevisiae deletion strains, locus YHR087W, strain rtc3, hits give low values
# [9] = S. cerevisiae deletion strains, locus YJR043C, strain POL32, hits give low values
# [10] = S. cerevisiae deletion strains, locus YJR075W, strain HOC1, hits give low values
# [11] = S. cerevisiae deletion strains, locus YKL190W, strain CNB1, hits give low values
# [12] = S. cerevisiae deletion strains, locus YLR039C, strain RIC1, hits give low values
# [13] = S. cerevisiae deletion strains, locus YLR058C, strain SHM2 (second series), hits give low values
# [14] = S. cerevisiae deletion strains, locus YLR085C, strain ARP6, hits give low values
# [15] = S. cerevisiae deletion strains, locus YLR262C, strain YPT6, hits give low values
# [16] = S. cerevisiae deletion strains, locus YML094W, strain GIM5, hits give low values
# [17] = S. cerevisiae deletion strains, locus YMR219W, strain ESC1, hits give low values
# [18] = S. cerevisiae deletion strains, locus YMR263W, strain SAP30, hits give low values
# [19] = S. cerevisiae deletion strains, locus YNL153C, strain GIM3, hits give low values
# [20] = S. cerevisiae deletion strains, locus YNL298W, strain CLA4 (second series), hits give low values
# [21] = S. cerevisiae deletion strains, locus YNL322C, strain KRE1, hits give low values
# [22] = S. cerevisiae deletion strains, locus YNR030W, strain Alg12, hits give low values
# [23] = S. cerevisiae deletion strains, locus YPL055C, strain LGE1, hits give low values
# [24] = S. cerevisiae deletion strains, locus YPL241C, strain CIN2, hits give low values
# [25] = S. cerevisiae deletion strains, locus YPR135W, strain CTF4, hits give low values
smiles,measurement,setting,value
CC1=CC(C)(C)NC(=S)N1,normalized growth,[1],1.01
same,normalized growth,[2],1.01
same,normalized growth,[3],1
same,normalized growth,[4],0.981
same,normalized growth,[5],1.01
same,normalized growth,[6],1
same,normalized growth,"S. cerevisiae deletion strains, locus YGR229C, strain SMI1, hits give low values",1.02
same,normalized growth,[7],1.06
same,normalized growth,[8],1
same,normalized growth,[9],1
same,normalized growth,[10],1.01
same,normalized growth,[11],1.01
same,normalized growth,[12],1.01
same,normalized growth,[13],1
same,normalized growth,[14],0.984
same,normalized growth,[15],1.05
same,normalized growth,[16],0.996
same,normalized growth,[17],1
same,normalized growth,[18],1.02
same,normalized growth,[19],0.997
same,normalized growth,[20],1
same,normalized growth,[21],1.01
same,normalized growth,[22],1.01
same,normalized growth,[23],0.984
same,normalized growth,[24],1.03
same,normalized growth,[25],1.06
Oc1ccc(-n2nnnc2SCc2ccc(OC(F)(F)F)cc2)cc1,normalized growth,"S. cerevisiae deletion strains, locus YAR019C, strain CDC15, hits give low values",0.974
same,normalized growth,"S. cerevisiae deletion strains, locus YBL105C, strain PKC1, hits give low values",0.971
same,normalized growth,"S. cerevisiae deletion strains, locus YBR135W, strain CKS1, hits give low values",0.979
same,normalized growth,"S. cerevisiae deletion strains, locus YBR136W, strain MEC1, hits give low values",0.975
same,normalized growth,"S. cerevisiae deletion strains, locus YBR160W, strain CDC28, hits give low values",0.971
same,normalized growth,"S. cerevisiae deletion strains, locus YDL017W, strain CDC7, hits give low values",0.982
same,normalized growth,"S. cerevisiae deletion strains, locus YDL028C, strain MPS1, hits give low values",0.979
same,normalized growth,[3],0.988
same,normalized growth,"S. cerevisiae deletion strains, locus YDL108W, strain KIN28, hits give low values",0.972
same,normalized growth,"S. cerevisiae deletion strains, locus YDL132W, strain cdc53, hits give low values",0.984
same,normalized growth,"S. cerevisiae deletion strains, locus YDL214C, strain PRR2, hits give low values",0.815
same,normalized growth,"S. cerevisiae deletion strains, locus YDR052C, strain DBF4, hits give low values",0.984
same,normalized growth,"S. cerevisiae deletion strains, locus YDR054C, strain cdc34, hits give low values",0.968
same,normalized growth,"S. cerevisiae deletion strains, locus YDR226W, strain ADK1, hits give low values",0.98
same,normalized growth,"S. cerevisiae deletion strains, locus YDR477W, strain SNF1, hits give low values",0.783
same,normalized growth,"S. cerevisiae deletion strains, locus YER123W, strain YCK3, hits give low values",0.651
same,normalized growth,"S. cerevisiae deletion strains, locus YER133W, strain GLC7, hits give low values",0.767
same,normalized growth,"S. cerevisiae deletion strains, locus YFL009W, strain cdc4, hits give low values",0.975
same,normalized growth,"S. cerevisiae deletion strains, locus YFL029C, strain CAK1, hits give low values",0.97
same,normalized growth,"S. cerevisiae deletion strains, locus YFR003C, strain YPI1, hits give low values",0.98
same,normalized growth,"S. cerevisiae deletion strains, locus YFR019W, strain FAB1, hits give low values",0.794
same,normalized growth,"S. cerevisiae deletion strains, locus YFR028C, strain CDC14, hits give low values",0.97
same,normalized growth,"S. cerevisiae deletion strains, locus YGR040W, strain KSS1, hits give low values",0.747
same,normalized growth,"S. cerevisiae deletion strains, locus YGR052W, strain FMP48, hits give low values",0.577 (active)
same,normalized growth,"S. cerevisiae deletion strains, locus YGR092W, strain DBF2, hits give low values",0.663
same,normalized growth,[7],0.554 (active)
same,normalized growth,"S. cerevisiae deletion strains, locus YHR079C, strain IRE1, hits give low values",0.563
same,normalized growth,"S. cerevisiae deletion strains, locus YHR082C, strain KSP1, hits give low values",0.617
same,normalized growth,"S. cerevisiae deletion strains, locus YHR205W, strain SCH9, hits give low values",0.867
same,normalized growth,"S. cerevisiae deletion strains, locus YIL147C, strain SLN1, hits give low values",0.984
same,normalized growth,"S. cerevisiae deletion strains, locus YJL095W, strain BCK1, hits give low values",0.597
same,normalized growth,"S. cerevisiae deletion strains, locus YJL128C, strain PBS2, hits give low values",0.932
same,normalized growth,"S. cerevisiae deletion strains, locus YJL157C, strain FAR1, hits give low values",0.832
same,normalized growth,"S. cerevisiae deletion strains, locus YJR016C, strain ILV3, hits give low values",0.977
same,normalized growth,"S. cerevisiae deletion strains, locus YJR066W, strain TOR1 (second series), hits give low values",0.738
same,normalized growth,"S. cerevisiae deletion strains, locus YJR066W, strain TOR1, hits give low values",0.647
same,normalized growth,"S. cerevisiae deletion strains, locus YKL048C, strain ELM1, hits give low values",0.635 (active)
same,normalized growth,"S. cerevisiae deletion strains, locus YKL067W, strain YNK1, hits give low values",0.794
same,normalized growth,"S. cerevisiae deletion strains, locus YKL101W, strain HSL1, hits give low values",0.716 (active)
same,normalized growth,"S. cerevisiae deletion strains, locus YKL193C, strain SDS22, hits give low values",0.978
same,normalized growth,"S. cerevisiae deletion strains, locus YKL203C, strain TOR2, hits give low values",0.803
same,normalized growth,"S. cerevisiae deletion strains, locus YLR113W, strain HOG1, hits give low values",0.523 (active)
same,normalized growth,"S. cerevisiae deletion strains, locus YLR133W, strain CKI1, hits give low values",0.835
same,normalized growth,"S. cerevisiae deletion strains, locus YLR403W, strain SFP1, hits give low values",0.828
same,normalized growth,"S. cerevisiae deletion strains, locus YML070W, strain DAK1, hits give low values",0.703
same,normalized growth,"S. cerevisiae deletion strains, locus YMR001C, strain CDC5, hits give low values",0.97
same,normalized growth,"S. cerevisiae deletion strains, locus YMR205C, strain PFK2 (second series), hits give low values",0.782
same,normalized growth,"S. cerevisiae deletion strains, locus YMR277W, strain FCP1, hits give low values",0.981
same,normalized growth,"S. cerevisiae deletion strains, locus YNL006W, strain LST8, hits give low values",0.981
same,normalized growth,"S. cerevisiae deletion strains, locus YNL020C, strain ARK1, hits give low values",0.805
same,normalized growth,"S. cerevisiae deletion strains, locus YNL161W, strain CBK1, hits give low values",0.976
same,normalized growth,"S. cerevisiae deletion strains, locus YNL183C, strain NPR1, hits give low values",0.635
same,normalized growth,"S. cerevisiae deletion strains, locus YNL207W, strain RIO2, hits give low values",0.97
same,normalized growth,"S. cerevisiae deletion strains, locus YNL222W, strain SSU72, hits give low values",0.966
same,normalized growth,"S. cerevisiae deletion strains, locus YNL307C, strain MCK1 (second series), hits give low values",0.791
same,normalized growth,"S. cerevisiae deletion strains, locus YOL078W, strain AVO1, hits give low values",0.978
same,normalized growth,"S. cerevisiae deletion strains, locus YOL136C, strain PFK27, hits give low values",0.75
same,normalized growth,"S. cerevisiae deletion strains, locus YOR061W, strain CKA2, hits give low values",0.772
same,normalized growth,"S. cerevisiae deletion strains, locus YOR119C, strain RIO1, hits give low values",0.806
same,normalized growth,"S. cerevisiae deletion strains, locus YOR231W, strain MKK1, hits give low values",0.509 (active)
same,normalized growth,"S. cerevisiae deletion strains, locus YOR329C, strain SCD5, hits give low values",0.986
same,normalized growth,"S. cerevisiae deletion strains, locus YPL031C, strain PHO85, hits give low values",0.725
same,normalized growth,"S. cerevisiae deletion strains, locus YPL153C, strain RAD53, hits give low values",0.599 (active)
same,normalized growth,"S. cerevisiae deletion strains, locus YPL204W, strain HRR25, hits give low values",0.622 (active)
same,normalized growth,"S. cerevisiae deletion strains, locus YPL209C, strain IPL1, hits give low values",0.977
same,normalized growth,"S. cerevisiae deletion strains, locus YPL256C, strain CLN2, hits give low values",0.467 (active)
same,normalized growth,"S. cerevisiae deletion strains, locus YPR025C, strain CCL1, hits give low values",0.975
same,normalized growth,"S. cerevisiae deletion strains, locus YPR106W, strain ISR1, hits give low values",0.971
same,normalized growth,"S. cerevisiae deletion strains, locus YPR111W, strain DBF20, hits give low values",0.967
same,normalized growth,"S. cerevisiae deletion strains, strain NNK1, hits give low values",0.979
same,normalized growth,"S. cerevisiae deletion strains, strain TSCII, hits give low values",0.983
NNC(=S)Nc1ccc(C(F)(F)F)cc1,normalized growth,[1],0.918 (active)
same,normalized growth,[2],0.895 (active)
same,normalized growth,"S. cerevisiae deletion strains, locus YCL061C, strain MRC1, hits give low values",0.872 (active)
same,normalized growth,[3],0.982
same,normalized growth,[4],0.899
same,normalized growth,[5],0.796 (active)
same,normalized growth,[6],0.867 (active)
same,normalized growth,[7],0.331 (active)
same,normalized growth,[8],0.899 (active)
same,normalized growth,[9],0.972
same,normalized growth,[10],0.961
same,normalized growth,[11],0.715 (active)
same,normalized growth,[12],0.847
same,normalized growth,[13],0.968
same,normalized growth,[14],0.254 (active)
same,normalized growth,[15],0.962
same,normalized growth,[16],0.703 (active)
same,normalized growth,[17],0.985
same,normalized growth,[18],0.937
same,normalized growth,[19],0.912 (active)
same,normalized growth,[20],0.378 (active)
same,normalized growth,[21],0.999
same,normalized growth,[22],0.522 (active)
same,normalized growth,[23],0.735 (active)
same,normalized growth,[24],0.661 (active)
same,normalized growth,[25],0.513 (active)
same,normalized growth,"S. cerevisiae strains, strain wild type, hits give low values",0.756 (active)
